Hits are enriched below; roughly 5.7% of the tested compounds scored in any of these assays.
GLP1R inv ag – qHTS of GLP-1 Receptor Inverse Agonists (Inhibition Mode) | Glucagon-like peptide 1 receptor (Homo sapiens), P43220 | HEK293 GLP-1R CRE-luciferase, luminescence, 24 h; GLP-1R form is constitutively active | 410,000 tested, 1.6% active | Potency, µM (series often up to 38.3 µM), inactives show at the top dose activity change, negative = inhibition, actives largely listed as inhibitors | AID 624417, 2012; note: potency is the fitted concentration of half-maximal effect; % is set by controls: 0 for no effect and ±100 for the full control effect; nearly all actives have a fitted effect of over 55% in size
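Inverse agonism was detected as reduced cAMP-driven luciferase luminescence after 24 h compound treatment. The cells were HEK293 clones expressing constitutively active human GLP-1R with the reporter. Reporter-only and GPR119 cell lines served as counterscreen controls.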
D3 antag – qHTS of D3 Dopamine Receptor Antagonist: qHTS; D(3) dopamine receptor (Homo sapiens), P35462; D3R cells, DiscoveRx beta-arrestin luminescence, antagonist mode; hits give low values; max response, negative = inhibition, %; 360,000 tested, 2.5% active; in the data active = max response below about -50%; inconclusive = no clear call, values can overlap the other calls; note: % is set by controls: 0 for no effect and ±100 for the full control effect
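Cells expressing the human receptor were seeded at 1500 cells/well, incubated overnight at 37 degrees C in 5% CO2, then exposed to library compounds with dopamine controls for 90 minutes at 37 degrees C before luminescent detection.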
GLP1R ag – qHTS of GLP-1 Receptor Agonists; HEK293 GLP-1R CRE-luciferase, luminescence, 4-6 h; cells express a hypersensitive GLP-1R form; Potency, µM (top dose mostly 45.6 µM), inactives show at the highest dose activation, hits mostly activators; 380,000 tested, 0.007% active; note: potency is the fitted concentration of half-maximal effect; % of control where 0% means no effect
ClpP mod – qHTS Assay for Activators of ClpP; ATP-dependent Clp protease proteolytic subunit (Bacillus subtilis (strain 168)), P80244; purified B. subtilis ClpP, FRET peptide cleavage, 20 min; Potency, µM (highest dose often 57.5 µM), without a hit: at the top dose activity change, negative = active; 340,000 tested, 1.9% active; AID 651965, 2013; active = well fitted falling curve with a large enough effect; inconclusive = small, poorly fitted or top-dose-only effect; inactive = no such curve, though single readings can be large or run the other way; note: potency is the fitted concentration of half-maximal effect; the source files actives as falling curves though it sought activators and does not explain the sign; nearly all actives have a fitted effect of over 65% in size
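Buffer: 100 mM Tris/HCl pH8, 100 mM KCl, 0.05% low protease BSA, 2.5% glycerol, 0.01% Tween-20. ClpP 10 microg/mL final; 20 min RT; delta FRET normalized to ADEP and DMSO controls.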
D3 ag – qHTS of D3 Dopamine Receptor Agonist: qHTS; D(3) dopamine receptor (Homo sapiens), P35462; D3R DiscoveRx beta-arrestin cells, luminescence, 90 min; max activation, %; 410,000 tested, 0.58% active; AID 652048, 2013; in the data active = max activation above about 30%; note: 0% is about no effect
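Agonist mode: compounds and dopamine controls were applied to plated cells for 90 min at 37 degrees C after an overnight attachment at 1500 cells/well. Luminescent read-out followed 30 - 60 minutes at room temperature with DiscoveRx detection reagent.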
HEK293 tox – qHTS of GLP-1 Receptor Inverse Agonists: Cytotox Screen; HEK293 cAMP-luciferase reporter cells, luminescence, 24 h; Potency, µM (series often up to 38.3 µM), without a hit: top-dose activity change, negative = inhibition, hits mostly inhibitors; 410,000 tested, 0.13% active; AID 624418, 2012;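 note: loss of luciferase light is scored as toxicity; potency is the fitted concentration of half-maximal effect; % is set by controls: 0 for no effect and ±100 for the full control effect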
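Compound-treated cells are incubated 24 hr at 37 deg C under 5% CO2 after a 12 hour attachment period, then luciferase detection reagent is added and luminescence is measured following 12 min at room temperature; lowered signal indicates toxicity.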
Numbers without * were called inactive; i = inactive; ? = inconclusive; nt = not tested or not shown. Unless noted, calls come from the whole dose curve; as a rule, active = well fitted curve in the direction sought with a large enough effect; inconclusive = small, poorly fitted or top-dose-only effect, or another doubt; inactive = no such curve, though single readings can be large; an effect the other way counts as inactive or inconclusive.

SMILES	GLP1R inv ag	D3 antag	GLP1R ag	ClpP mod	D3 ag	HEK293 tox
Cc1cc(CN(C)C(=O)c2cc(COc3ccc(C)c(C)c3)on2)on1	?	-5	1%	-1%	-4	23%
COCCNCCCCOc1ccccc1-c1ccccc1	-5%	-29	4%	1%	-20	?
COc1ccc(C(CNC(=O)c2ccc(C)o2)N2CCOCC2)cc1 (configuration not stated)	19%	0	-3%	-2%	-6	3%
COc1ccc(-c2[nH]c3c(c2-c2c(-n4cccc4)n(C)c(=O)[nH]c2=O)c(=O)[nH]c(=O)n3C)cc1F	12%	nt	nt	-4%	3	17%
CCOc1ccc(Nc2nn(-c3ccc(OC(F)(F)F)cc3)nc2C(C)=O)cc1	-3%	nt	nt	3%	9	-6%
Cn1c(CNc2ccc(Cl)cc2)nnc1SCCN1CCCCC1	4µM*	6	-13%	2%	-1	-10%
CCn1c(=NC(=O)CSC(C)=O)sc2cc(F)ccc21	-3%	-10	-35%	0%	-3	10%
CC1CCc2c(sc(NC(=O)CSc3ncn[nH]3)c2C#N)C1 (configuration not stated)	-8%	19	4%	2%	2	-6%
CCCCN1C(=O)C(CC(=O)NCCN2CCOCC2)CC(C(=O)N(C(C)C)C(C)C)=C1C (configuration not stated)	1%	-24	0%	1%	-7	5%
OCC1(Cc2ccc(F)cc2)CCCN(Cc2ccc(F)cc2Cl)C1 (configuration not stated)	?	-61*	-7%	nt	-11	?
O=[N+]([O-])c1ccc(S(=O)Cc2ccccc2)c([N+](=O)[O-])c1 (configuration not stated)	?	-102*	-33%	-4%	-39	?
COC(=O)c1cc2ccsc2n1CC(=O)Nc1cc(C)cc(C)c1	0%	-74*	-5%	-8%	-15	9%
Cc1ccc(C2=NC(c3ccc(F)cc3)=Nc3ccc(C)cc3N2)cc1	-21%	nt	nt	2%	-5	1%
CCOC(=O)c1cc(C#N)c(NCc2ccccc2)nc1C	0%	-18	4%	32µM*	-5	-18%
COc1ccc2[nH]c(=O)c(CN(c3ccc(C)c(C)c3)S(C)(=O)=O)cc2c1	29%	-3	12%	nt	-1	-6%
COCOc1ccc(/C=C/C(=O)c2c(OCOC)cc(OCOC)c(CC=C(C)C)c2O)cc1OCOC	2%	105	28%	1%	42*	5%
Cc1cccc(C(C)(C)C)c1OCCCCN1CCCC1	?	-17	-7%	0%	-13	-32%
CCOC(=O)N1CCN(c2ccc(S(=O)(=O)N3CCOCC3)cn2)CC1	15%	12	0%	28µM*	3	-4%
c1ccc(-n2ncc3c(N4CCCCC4)ncnc32)cc1	4µM*	-24	-5%	-3%	3	4%
NC(N)=NCC1COC2(CCCCC2)O1 (configuration not stated)	nt	nt	nt	nt	3	nt
Cc1ccc(Cn2cc(S(=O)(=O)c3ccc(C)cc3)c(=O)c3cc(F)c(N4CCCC4)cc32)cc1	8%	nt	nt	?	5	2%
Cc1ccc([N+](=O)[O-])cc1NC(=O)C(C)N1CCCCC1 (configuration not stated)	1%	-24	27%	nt	-29	-4%
COc1cc(OC)cc(-c2nc3nc(C)c(CCC(=O)Nc4cc(C)cc(C)c4)c(C)n3n2)c1	1%	nt	-2%	-5%	-6	11%
COc1ccccc1NC(=O)Cn1c(=O)n(-c2cccc(C)c2)c(=O)c2c1c1cc(C)ccc1n2C	1%	nt	nt	4%	0	-16%
CCOc1ccccc1CNC(=O)c1cc2c(=O)n(Cc3ccco3)ccc2nc1C	-1%	nt	nt	4%	-4	-2%
SMILES	GLP1R inv ag	D3 antag	GLP1R ag	ClpP mod	D3 ag	HEK293 tox
COc1ccccc1NC(=O)C(=O)Nc1ccccn1	-6%	-84*	-5%	-4%	-4	5%
CC(=O)c1c(C)[nH]c(C(=O)COC(=O)c2ccc(C)s2)c1C	8%	38	9%	nt	39*	0%
O=c1c2ccccc2c(C=NCCc2ccccc2)c(O)n1Cc1ccccc1	5µM*	-9	-19%	-4%	3	12%
CC1CC(C)CN(C(=O)CNC(=O)c2sc3ccccc3c2Cl)C1 (configuration not stated)	3.2µM*	-8	-9%	-6%	-2	5%
CCOc1ccc(-c2cc(NC(=O)c3ccc(C)cc3)c(C(=O)OC)s2)cc1	5%	nt	nt	?	-5	3%
CC(NCc1ccc2c(c1)OCO2)C(=O)N1CCc2ccccc21 (configuration not stated)	-21%	-107*	7%	-5%	-12	29%
c1coc(CNc2ncnc3c2nc2n3CCCC2)c1	nt	nt	nt	-2%	nt	nt
O=C(O)c1cc(Cl)c2ccccc2c1O	?	?	-6%	28µM*	-3	-12%
CC1(C(=O)NS(=O)(=O)C2CC2)CCCN(C(=O)c2ccc(C(F)(F)F)cc2)C1 (configuration not stated)	1%	4	-1%	-1%	3	-2%
Cc1cc(N2CCN(C)CC2)nc2ccc(NC(=O)Nc3ccccc3)cc12	?	nt	nt	4%	-5	-3%
CCN(N=O)[C@@H](Cc1ccccc1)CN(N=O)[C@@H](Cc1ccccc1)CN(C)N=O	-2%	0	-4%	1%	32*	8%
O=C(CCCOc1ccc(Cl)cc1Cl)Nc1ccccc1C(=O)O	?	21	-1%	nt	6	-4%
O=C(CNc1cc(S(=O)(=O)N2CCOCC2)ccc1N1CCCC1)Nc1ccc(Cl)cc1F	?	24	5%	-6%	5	1%
CN1CCN(c2ccc(NC(=O)COc3ccc4ccccc4c3)cc2)CC1	7.1µM*	-5	21%	nt	-12	-7%

Compound activity (PubChem BioAssay)
